Experimental data from PubChem BioAssay AID1159580 (chemical genetic matrix, 2015).
Values joined by “and” are separate entries in the source; they are usually repeats but may differ in a detail not shown here. Equal values may be shown once. Out of some 5,500 compounds screened, about 2,000 (36%) were called active. Not shown: some 18% with an inconclusive outcome. No stated cut-off is given here; in the data, active means normalized growth mostly below about 0.91 (no sharp cut-off); inconclusive means no clear call, values can overlap the other calls; inactive means mostly above about 0.92. The list shows a part of the results.

Experiment: chemical genetic growth profiling, strain panel (AID 1159580);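 further: tested at 20 µM; growth read once vehicle control cultures reached saturation at 30 °C; 1 = growth at the plate median or of vehicle wells; lower values mean less growth of the strain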
Conditions: growth OD

Measured: normalized growth

CN1C(C)(C)CCCC1(C)C
inactive: S. cerevisiae deletion strains, locus YAL013W, strain DEP1, hits give low values 1.02 and 1.01 | S. cerevisiae deletion strains, locus YAL040C, strain CLN3, hits give low values 1.07 | S. cerevisiae deletion strains, locus YBR021W, strain FUR4, hits give low values 1.01 | S. cerevisiae deletion strains, locus YBR229C, strain ROT2, hits give low values 1.02 | S. cerevisiae deletion strains, locus YCL029C, strain bik1, hits give low values 0.988 | S. cerevisiae deletion strains, locus YCL061C, strain MRC1 (second series), hits give low values 0.994 | S. cerevisiae deletion strains, locus YDL035C, strain GPR1, hits give low values 1.02 | S. cerevisiae deletion strains, locus YDL074C, strain BRE1, hits give low values 1.06 | S. cerevisiae deletion strains, locus YDL101C, strain DUN1, hits give low values 1.02 | S. cerevisiae deletion strains, locus YDL134C, strain PPH21, hits give low values 1.02 | S. cerevisiae deletion strains, locus YDL185W, strain tfp1, hits give low values 0.993 | S. cerevisiae deletion strains, locus YDL192W, strain arf1, hits give low values 0.978 | S. cerevisiae deletion strains, locus YDR101C, strain arx1, hits give low values 0.969 | S. cerevisiae deletion strains, locus YDR150W, strain NUM1, hits give low values 1.02 and 1 | S. cerevisiae deletion strains, locus YDR162C, strain NBP2, hits give low values 1.04 | S. cerevisiae deletion strains, locus YDR318W, strain mcm21, hits give low values 0.99 | S. cerevisiae deletion strains, locus YDR363W, strain ESC2, hits give low values 0.997 | S. cerevisiae deletion strains, locus YDR388W, hits give low values 0.998 | S. cerevisiae deletion strains, locus YDR502C, strain sam2, hits give low values 1.02 | S. cerevisiae deletion strains, locus YEL061C, strain CIN8, hits give low values 1.02 | S. cerevisiae deletion strains, locus YER002W, strain NOP16, hits give low values 1.02 | S. cerevisiae deletion strains, locus YER110C, hits give low values 0.992 | S. cerevisiae deletion strains, locus YER155C, strain BEM2, hits give low values 1.02 | S. cerevisiae deletion strains, locus YER167W, strain BCK2, hits give low values 1.02 | S. cerevisiae deletion strains, locus YGL078C, strain dbp3, hits give low values 1.01 | S. cerevisiae deletion strains, locus YGL086W, strain mad1, hits give low values 0.996 | S. cerevisiae deletion strains, locus YGL248W, strain PDE1, hits give low values 1.03 | S. cerevisiae deletion strains, locus YGR078C, strain PAC10, hits give low values 1.04 | S. cerevisiae deletion strains, locus YGR135W, strain pre9, hits give low values 1.01 | S. cerevisiae deletion strains, locus YGR229C, strain SMI1, hits give low values 1.03 and 0.995 | S. cerevisiae deletion strains, locus YGR252W, strain gcn5, hits give low values 0.907 | S. cerevisiae deletion strains, locus YHR030C, strain SLT2, hits give low values 1.01 | S. cerevisiae deletion strains, locus YHR079C, strain IRE1 (second series), hits give low values 0.988 | S. cerevisiae deletion strains, locus YHR094C, strain hxt1, hits give low values 1 | S. cerevisiae deletion strains, locus YHR129C, strain ARP1, hits give low values 1.01 | S. cerevisiae deletion strains, locus YHR200W, strain rpn10, hits give low values 0.997 | S. cerevisiae deletion strains, locus YIL066C, strain RNR3, hits give low values 1.03 | S. cerevisiae deletion strains, locus YIL073C, strain SPO22, hits give low values 0.991 | S. cerevisiae deletion strains, locus YIL125W, strain kgd1, hits give low values 1.01 | S. cerevisiae deletion strains, locus YIR030C, strain dcg1, hits give low values 0.999 | S. cerevisiae deletion strains, locus YJL095W, strain BCK1, hits give low values 1.03 | S. cerevisiae deletion strains, locus YJL134W, strain LCB3, hits give low values 1.01 | S. cerevisiae deletion strains, locus YJL168C, strain set2, hits give low values 0.993 | S. cerevisiae deletion strains, locus YJL187C, strain SWE1 (second series), hits give low values 1.04 | S. cerevisiae deletion strains, locus YJR043C, strain POL32, hits give low values 1 | S. cerevisiae deletion strains, locus YJR075W, strain HOC1, hits give low values 1.02 | S. cerevisiae deletion strains, locus YKL009W, strain mrt4, hits give low values 0.962 | S. cerevisiae deletion strains, locus YKL068W, hits give low values 1 | S. cerevisiae deletion strains, locus YKL085W, strain MDH1 (second series), hits give low values 1.01 | S. cerevisiae deletion strains, locus YKL085W, strain MDH1, hits give low values 1.01 | S. cerevisiae deletion strains, locus YKL190W, strain CNB1, hits give low values 1.01 | S. cerevisiae deletion strains, locus YKR001C, strain vps1, hits give low values 0.994 | S. cerevisiae deletion strains, locus YLR039C, strain RIC1, hits give low values 1.03 | S. cerevisiae deletion strains, locus YLR058C, strain SHM2, hits give low values 1.02 | S. cerevisiae deletion strains, locus YLR102C, strain apc9, hits give low values 0.998 | S. cerevisiae deletion strains, locus YLR262C, strain YPT6, hits give low values 1.02 | S. cerevisiae deletion strains, locus YLR268W, strain sec22, hits give low values 1.01 | S. cerevisiae deletion strains, locus YLR330W, strain CHS5, hits give low values 1.01 | S. cerevisiae deletion strains, locus YLR342W, strain FKS1 (second series), hits give low values 0.996 | S. cerevisiae deletion strains, locus YLR371W, strain rom2, hits give low values 0.984 | S. cerevisiae deletion strains, locus YLR418C, strain cdc73, hits give low values 1 | S. cerevisiae deletion strains, locus YML016C, strain PPZ1, hits give low values 1.02 | S. cerevisiae deletion strains, locus YML032C, strain rad52, hits give low values 0.995 | S. cerevisiae deletion strains, locus YML124C, strain tub3, hits give low values 1 | S. cerevisiae deletion strains, locus YMR078C, strain ctf18, hits give low values 0.999 | S. cerevisiae deletion strains, locus YMR223W, strain ubp8, hits give low values 0.983 | S. cerevisiae deletion strains, locus YMR263W, strain SAP30, hits give low values 1.03 | S. cerevisiae deletion strains, locus YMR307W, strain GAS1, hits give low values 1.04 | S. cerevisiae deletion strains, locus YNL067W, strain RPL9B, hits give low values 1.03 | S. cerevisiae deletion strains, locus YNL128W, strain TEP1, hits give low values 1.03 | S. cerevisiae deletion strains, locus YNL153C, strain GIM3, hits give low values 1.04 and 1.01 | S. cerevisiae deletion strains, locus YNL175C, strain NOP13, hits give low values 1 | S. cerevisiae deletion strains, locus YNL197C, strain WHI3, hits give low values 1 | S. cerevisiae deletion strains, locus YNL224C, strain SQS1, hits give low values 1.01 | S. cerevisiae deletion strains, locus YNL233W, strain BNI4, hits give low values 1.04 | S. cerevisiae deletion strains, locus YNL250W, strain rad50, hits give low values 1 | S. cerevisiae deletion strains, locus YNL271C, strain bni1, hits give low values 0.99 | S. cerevisiae deletion strains, locus YNL298W, strain CLA4, hits give low values 0.996 | S. cerevisiae deletion strains, locus YNL307C, strain MCK1, hits give low values 0.993 | S. cerevisiae deletion strains, locus YNL322C, strain KRE1, hits give low values 1.02 | S. cerevisiae deletion strains, locus YNR052C, strain pop2, hits give low values 0.982 | S. cerevisiae deletion strains, locus YOL006C, strain TOP1, hits give low values 1.06 | S. cerevisiae deletion strains, locus YOL012C, strain htz1 1.39 | S. cerevisiae deletion strains, locus YOL147C, strain pex11, hits give low values 0.996 | S. cerevisiae deletion strains, locus YOR061W, strain CKA2, hits give low values 1.01 | S. cerevisiae deletion strains, locus YOR069W, strain VPS5, hits give low values 1.01 | S. cerevisiae deletion strains, locus YOR083W, strain WHI5 (second series), hits give low values 1.02 | S. cerevisiae deletion strains, locus YOR136W, strain idh2, hits give low values 0.987 | S. cerevisiae deletion strains, locus YOR144C, strain elg1, hits give low values 0.99 | S. cerevisiae deletion strains, locus YOR184W, strain ser1, hits give low values 0.962 | S. cerevisiae deletion strains, locus YOR316C, strain cot1, hits give low values 1 | S. cerevisiae deletion strains, locus YPL055C, strain LGE1, hits give low values 1.05 and 1.01 | S. cerevisiae deletion strains, locus YPL241C, strain CIN2, hits give low values 1.02 | S. cerevisiae deletion strains, locus YPR119W, strain clb2, hits give low values 1.01 | S. cerevisiae deletion strains, locus YPR141C, strain kar3, hits give low values 0.994 | S. cerevisiae deletion strains, locus YPR163C, strain tif3, hits give low values 0.998 | S. cerevisiae deletion strains, locus YPR167C, strain met16, hits give low values 0.998 | S. cerevisiae deletion strains, strain wtn01, hits give low values 1.02 | S. cerevisiae strains, strain wild type, hits give low values 1.02
